These results are taken from PubChem BioAssay (NCI).

Test systems include DU-145 prostate; MALME-3M melanoma; MDA-MB-231 breast; RXF 393 renal; SF-268 CNS; SF-295 CNS; SF-539 CNS; UACC-257 melanoma; M14 melanoma.
Experiment in all cases: NCI-60 one-dose screen, 48 h (100 = growth as untreated, 0 = no growth, -100 = all killed)
Details in all cases: 10 µM unless noted

Molecules are shown by their SMILES. Compounds without any hit were thinned out: in the full panel of roughly 83,000, 20% have a hit.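 How to read the values: 0–100, growth inhibition (40 = 60% inhibited); 0, no net growth; -100 to 0, cell death (-40 = 40% of starting cells died; -100 = all dead).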 A number with no mark means an inactive call. Activity calls are given as the source filed them. How the source made its calls: active means growth percent below 10; inactive means the rest.

As to `COc1cccc(NC(=O)c2sc3nc(C)c(C(C)=O)cc3c2N)c1`, the growth is 23.3% in the assay with DU-145 prostate; 71.2% in the assay with MALME-3M melanoma; 58.5% with MDA-MB-231 breast; 51.6% in the assay on RXF 393 renal; 69.8% with SF-268 CNS; 29.9% in the assay with SF-295 CNS. For the same molecule, the growth in the assay with SF-539 CNS is 32%; in the assay on UACC-257 melanoma, 60.1%; in the assay with M14 melanoma it was 23.7%.

Regarding `COc1ccc(C(=O)/C=C/c2cccnc2Nc2cc(OC)c(OC)c(OC)c2)cc1`, the growth was 31.9% with DU-145 prostate; 80.5% in the assay on MALME-3M melanoma; 49% in the assay with MDA-MB-231 breast; 12.9% with RXF 393 renal; 14.9% with SF-268 CNS; 27.4% in the assay on SF-295 CNS. In addition, the growth in the assay with SF-539 CNS is 4.67% (active); with UACC-257 melanoma, 35.8%; in the assay with M14 melanoma, 42.7%.

`CCc1nc(N)nc(N)c1C#CC(C)c1cc(-c2ccnc(C)c2)c2oc(C)nc2c1` (configuration not stated): the growth in the assay on DU-145 prostate was 8.31% (active); in the assay with MALME-3M melanoma, 36.7%; with MDA-MB-231 breast, 25.6%; with RXF 393 renal it was -5.33% (active); in the assay with SF-268 CNS, 1.29% (active); with SF-295 CNS it was 5.73% (active). Also, the growth in the assay on SF-539 CNS is -27.3% (active); in the assay with UACC-257 melanoma it was 30.9%; in the assay with M14 melanoma it was -9.02% (active).

Regarding `CCOC(=O)c1sc(Nc2ccc(Cl)cc2)nc1C`, the growth in the assay with DU-145 prostate was 35.5%; in the assay with MALME-3M melanoma it was 36.7%; in the assay with MDA-MB-231 breast, 1.04% (active); in the assay on RXF 393 renal, 10.9%; with SF-268 CNS, 30%; in the assay on SF-295 CNS, 16.3%. Also, the growth in the assay with SF-539 CNS is 25.3%; in the assay with UACC-257 melanoma it was 7.95% (active); in the assay with M14 melanoma, 12.9%.

With `CC1C(/C=N/Nc2ccccc2)C(C#N)(C#N)C1(C#N)C#N` (configuration not stated), the growth with DU-145 prostate is 89.7%; with MALME-3M melanoma it was 99.2%; in the assay on MDA-MB-231 breast, 70.1%; in the assay on RXF 393 renal, 105%; in the assay with SF-268 CNS, 75.4%; in the assay on SF-295 CNS, 70.9%. In addition, the growth in the assay with SF-539 CNS is 102%; in the assay on UACC-257 melanoma, 98.6%; in the assay with M14 melanoma it was 33.2%.

With `Cc1cc2nc3[nH]c4ccccc4c3nc2cc1C`, the growth was 79.4% in the assay on DU-145 prostate; 76.6% in the assay with MALME-3M melanoma; 64.4% in the assay on MDA-MB-231 breast; 74.6% in the assay on SF-268 CNS; 102% with SF-295 CNS; 70.7% in the assay on SF-539 CNS. Also, in the assay with M14 melanoma, the growth was 101%.

As for `CN1CCN=C1c1ccc(NC(=O)c2ccc(C(=O)Nc3ccc(C4=NCCN4C)cc3)cc2)cc1`, the growth is 119% in the assay on DU-145 prostate; 80.6% in the assay on MALME-3M melanoma; 103% in the assay on MDA-MB-231 breast; 111% with SF-268 CNS; 92.9% in the assay with SF-295 CNS; 94.1% in the assay with SF-539 CNS. In addition, the growth with M14 melanoma was 95.9%.

For `CC/C=C\C/C=C\C[C@H]1C/C=C2/C(=O)C=C[C@@H]2C/C=C\CCC(=O)O1`, the growth with DU-145 prostate was 23.2%; with MALME-3M melanoma, 29.6%; in the assay with MDA-MB-231 breast it was 19.3%; in the assay on RXF 393 renal, -71.3% (active); in the assay on SF-268 CNS, 21%; in the assay on SF-295 CNS, 3.94% (active). Besides, the growth is -25.5% (active) with SF-539 CNS, -13.3% (active) in the assay with UACC-257 melanoma and 7.48% (active) in the assay with M14 melanoma.

As for `CC(=O)Oc1ccc(Cl)cc1CN(C(C)=O)C1CCCCC1`, the growth was 125% in the assay with DU-145 prostate; 111% in the assay on MALME-3M melanoma; 105% in the assay with MDA-MB-231 breast; 101% with RXF 393 renal; 100% in the assay on SF-268 CNS; 111% in the assay with SF-539 CNS. The values for the growth in the assay with UACC-257 melanoma and with M14 melanoma were 81.3% and 109%, respectively.

On to `Cc1ccc(C(SCC(N)C(=O)O)(c2ccccc2)c2ccc(C)cc2)cc1` (configuration not stated), for which the growth in the assay with DU-145 prostate is -43.8% (active); in the assay with MALME-3M melanoma, 19.8%; in the assay on MDA-MB-231 breast, -12.7% (active); in the assay on SF-268 CNS it was 20.5%; with SF-295 CNS it was 14.7%; with SF-539 CNS, -5.21% (active). Moreover, in the assay on M14 melanoma, the growth was -34.4% (active).

Turning to `COc1cc(/C=C/C(=O)Nc2cccnc2Nc2ccc(F)cc2)cc(OC)c1OC`, the growth in the assay on DU-145 prostate was 110%; in the assay on MALME-3M melanoma, 110%; in the assay with MDA-MB-231 breast it was 93.5%; in the assay on RXF 393 renal it was 108%; with SF-268 CNS, 102%; in the assay with SF-295 CNS, 94.2%. In addition, the values for the growth with SF-539 CNS, in the assay with UACC-257 melanoma and with M14 melanoma were 95.2%, 62.9% and 103%, respectively.

With `COc1cc2nnc3c4cccnc4[nH]c3c2cc1OC`, the growth with DU-145 prostate was 37.6%; in the assay on MALME-3M melanoma, -3.59% (active); in the assay with MDA-MB-231 breast, 45.9%; in the assay on SF-268 CNS, 19.4%; in the assay with SF-295 CNS, 67.4%; with SF-539 CNS, 54.9%. The growth in the assay on UACC-257 melanoma is -33.4% (active); in the assay on M14 melanoma it was 81.2%.

For `COc1ccc(SC2c3cc(OC)c(OC)cc3Oc3nc(N)c(C#N)c(N)c32)cc1` (configuration not stated), the growth in the assay with DU-145 prostate was -82.8% (active); in the assay on MALME-3M melanoma, -68.9% (active); in the assay with MDA-MB-231 breast it was -67.5% (active); in the assay with RXF 393 renal, -79.5% (active); with SF-268 CNS, -61.8% (active); in the assay on SF-295 CNS, -69.5% (active). In addition, the growth in the assay with SF-539 CNS is -96.6% (active); with UACC-257 melanoma, -43% (active); with M14 melanoma, -87.2% (active).

Turning to `CN(C)[C@@H]1C(=O)C(C(=O)NCc2nc3[nH]cnc(=S)c3[nH]2)=C(O)[C@@]2(O)C(=O)C3=C(O)c4c(O)cccc4[C@@](C)(O)[C@H]3C[C@@H]12`, the growth was 42.6% with DU-145 prostate; 69.4% in the assay on MALME-3M melanoma; 47.5% with MDA-MB-231 breast; 76.1% in the assay with SF-268 CNS; 27.1% with SF-295 CNS; 31.8% in the assay with SF-539 CNS. Besides, the growth in the assay with M14 melanoma is 9.8% (active).

As to `COc1ccc(C2C(C#N)=C(N)Oc3n[nH]c(-c4cccs4)c32)cc1I` (configuration not stated), the growth in the assay on DU-145 prostate was 107%; in the assay with MALME-3M melanoma, 102%; in the assay on MDA-MB-231 breast, 102%; with RXF 393 renal, 93.9%; in the assay on SF-268 CNS it was 91.2%; in the assay with SF-295 CNS it was 94.4%. The growth is 85.6% with SF-539 CNS, 89.4% in the assay on UACC-257 melanoma and 90% in the assay with M14 melanoma.

Take `NC(CSC(c1ccccc1)(c1ccccc1)c1ccc(Cl)cc1)C(=O)O` (configuration not stated): the growth is -49.7% (active) with DU-145 prostate; 22.6% with MALME-3M melanoma; -32.8% (active) in the assay with MDA-MB-231 breast; 16.2% with SF-268 CNS; 13.8% in the assay with SF-295 CNS; -12.3% (active) with SF-539 CNS. For the same molecule, the growth in the assay with M14 melanoma was -24.2% (active).
